Compound activity deposited in PubChem by The Scripps Research Institute Molecular Screening Center.
Most compounds without a hit are left out; they make up all but 1.8% or so of the library.
Fam108B counter: mouse Fam108B serine hydrolase inhibitors, primary screen, counter-screen for RBBP9 inhibitor project, biochemical, fluorescence polarization | inhibition, % at 9.51 µM | recombinant Fam108B, FP-Rh probe fluorescence polarization | 300,000 compounds, 0.33% hits;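 active = inhibition above the screen mean inhibition plus 3 SD, computed separately per campaign, cut at about 18% in these data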;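 also: inhibitors lower polarization as less probe binds the enzyme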
PAD4 inh: human PAD4 inhibitors, primary screen, biochemical, fluorescence polarization, 1536-well format; recombinant PAD4, RCA probe fluorescence polarization; inhibition, % at 6.36 µM; 330,000 compounds, 0.41% hits;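 active = percent inhibition above a cutoff equal to the mean of all tested compounds plus 3 SD, cut at about 15% in these data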;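 also: 0% = PAD4 with RCA probe and DMSO and 100% = probe without PAD4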
Target sequence (Q9UM07 whole entry, looked up): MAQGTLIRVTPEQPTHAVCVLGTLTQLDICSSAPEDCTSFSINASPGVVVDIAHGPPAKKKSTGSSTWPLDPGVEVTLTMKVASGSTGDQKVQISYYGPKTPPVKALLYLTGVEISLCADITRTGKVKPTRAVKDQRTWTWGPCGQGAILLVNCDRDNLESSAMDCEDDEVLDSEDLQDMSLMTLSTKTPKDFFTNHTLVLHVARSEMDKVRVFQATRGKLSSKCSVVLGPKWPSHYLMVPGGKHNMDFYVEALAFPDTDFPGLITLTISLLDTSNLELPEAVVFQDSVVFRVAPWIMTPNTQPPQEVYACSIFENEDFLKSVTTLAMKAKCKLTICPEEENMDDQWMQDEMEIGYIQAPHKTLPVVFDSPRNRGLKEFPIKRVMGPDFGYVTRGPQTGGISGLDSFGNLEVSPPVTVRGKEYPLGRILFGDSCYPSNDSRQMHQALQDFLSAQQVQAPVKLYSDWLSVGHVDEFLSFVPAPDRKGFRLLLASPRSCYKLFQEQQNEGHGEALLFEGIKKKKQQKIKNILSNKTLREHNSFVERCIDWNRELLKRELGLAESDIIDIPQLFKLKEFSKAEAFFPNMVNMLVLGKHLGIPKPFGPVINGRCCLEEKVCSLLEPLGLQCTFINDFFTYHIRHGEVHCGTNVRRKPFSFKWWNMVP
LYPLA2 inh: LYPLA2 inhibitors, primary screen, counter-screen for PME1 inhibitor project, biochemical, fluorescence polarization, FP-Rh probe ABPP; recombinant LYPLA2; inhibition, % at 5.9 µM; AID 2177, 2009; 320,000 compounds, 0.38% hits; Acyl-protein thioesterase 2 (Homo sapiens), O95372;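 active = inhibition above the screen-wide mean plus 3 SD, limit set per campaign, cut at about 26% in these data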;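 also: 0% = LYPLA2 with DMSO and 100% = wells lacking LYPLA2 enzyme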
LYPLA1 counter: LYPLA1 inhibitors, primary screen, counter-screen for PME1 inhibitor project, biochemical, fluorescence polarization, FP-Rh probe ABPP; 320,000 compounds, 0.16% hits; Acyl-protein thioesterase 1 (Homo sapiens), O75608; recombinant LYPLA1; inhibition, % at 5.9 µM; AID 2174, 2009;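 active = inhibition above the mean of all tested compounds plus 3 SD, set per campaign, cut at about 14% in these data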;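 also: inhibitors block serine hydrolase probe labeling of LYPLA1 so polarization falls; 0% = enzyme with DMSO and 100% = wells lacking LYPLA1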
PME-1 inh: PME-1 inhibitors via competitive probe labeling, primary screen, biochemical, fluorescence polarization, FP-Rh probe, HTS. recombinant PME-1. inhibition, % at 5.9 µM. Protein phosphatase methylesterase 1 (Homo sapiens), Q9Y570. 320,000 compounds, 0.53% hits;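 active = inhibition above the campaign mean of all compounds plus 3 SD, cut at about 26% in these data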;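 also: competitive labeling of PME-1 active site by serine hydrolase directed probe; 0% = PME-1 with DMSO and 100% = wells lacking PME-1 enzyme; inhibitors block probe labeling so polarization falls and inhibition rises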
GSTO1 inh: inhibitors of recombinant GSTO1, primary screen, counter-screen for RBBP9 inhibitor project, biochemical, fluorescence polarization | 300,000 compounds, 1.1% hits | Glutathione S-transferase omega-1 (Homo sapiens), P78417 | activity-based probe fluorescence polarization | inhibition, % at 5.96 µM;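 active = inhibition above the campaign mean inhibition plus 3 SD, cut at about 35% in these data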;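 also: 0% = GSTO1-1 with DMSO and 100% = wells lacking GSTO1-1 enzyme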
PAD4 confirm: human PAD4 inhibitors, confirmation, biochemical, fluorescence polarization; recombinant PAD4, RCA probe fluorescence polarization; shares compounds with PAD4 inh; 1,200 compounds, 28% hits; inhibition, % at 6.36 µM;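 active = mean inhibition across replicates above the hit cutoff set by the earlier primary screen, cut at about 15% in these data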;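 also: inhibitors block active-site labeling by the probe so polarization falls; 0% = PAD4 with probe and DMSO and 100% = probe without PAD4 enzyme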
Numbers without * were called inactive; · = no result shown.

SMILES	Fam108B counter	PAD4 inh	LYPLA2 inh	LYPLA1 counter	PME-1 inh	GSTO1 inh	PAD4 confirm
COc1cc2c(C(=O)N3CCN(c4ccccc4F)CC3)cn(C)c(=O)c2cc1OC	3.2	1.5	2.0	-2.2	2.2	7.8	·
Cc1ccc(C=Nc2cccnc2N)cc1	-2.5	15.2*	1.4	-6.3	3.5	4.5	4.8
CN(CCO)c1nc(N)c2c(N)nc3c(c2c1C#N)CC(=O)N3C1CCCC1	13.3	15.9*	1.4	-2.2	5.7	13.9	2.9
CC1=CC(C)(C)N(C(=O)CNC2CCCCC2)c2cc(C)ccc21	1.4	-4.7	7.9	4.5	12.6	9.6	·
Oc1ccc(C=Nc2cccc3ncccc23)c(O)c1	1.0	15.6*	4.3	2.1	4.1	14.6	5.3
COc1ccc(OC)c(NC(=O)CSc2nc3nc(C)cc(C)n3n2)c1	·	4.3	5.9	0.5	1.1	·	·
Cc1[nH][nH]c(=O)c1C(c1ccc(-c2cccc(C(=O)O)c2)o1)c1c(C)[nH][nH]c1=O	-1.0	33.3*	0.6	-3.8	0.8	32.8	-11.7
Cc1ccc(S(=O)(=O)NC2=C(N3CCN(c4ccccc4F)CC3)C(=O)c3ccccc3C2=O)cc1	7.8	1.3	-3.2	0.9	10.8	11.9	·
[N-]=[N+]=NCCN1CCN(CCc2ccccc2)CCC1=O	0.8	-8.3	5.8	3.2	-1.3	8.7	·
O=C1S/C(=C\C=C\c2ccco2)C(=O)N1c1ccc(O)cc1	5.2	-8.8	-3.3	-8.5	-2.6	24.5	·
COCCn1c(N)c(C#N)c2nc3ccccc3nc21	1.5	-5.8	2.7	3.3	-1.1	27.1	·
CCN(CC)S(=O)(=O)c1ccc(Cl)c(C(=O)Nc2cc(C)nn2-c2ccccc2C(F)(F)F)c1	-3.4	18.2*	-1.0	-2.5	3.5	6.9	-3.0
Cc1oc2c(C)c(O)ccc2c(=O)c1-c1ccc2ccccc2n1	1.2	83.6*	-1.3	-2.2	-3.8	0.8	-5.7
CC(C)CNc1nnnc2c1sc1nc(N3CCOCC3)c3c(c12)CC(C)(C)SC3	-7.2	27.2*	-3.5	-3.1	20.0	-5.6	11.7
CCOC(=O)[C@H]1[C@H]2COc3cc(OC)ccc3[C@@H]2N2C(=O)c3cc(C)ccc3NC(=O)[C@@]12C	4.5	16.0*	-10.3	-2.7	4.7	1.9	9.4
COc1ccc(-n2sc3ccc(F)cc3c2=O)cc1	·	31.3*	3.5	-0.8	6.2	·	30.1*
CSCCC(NC(=O)COc1ccccc1)C(=O)N1CCOCC1 (stereo unspecified)	·	4.0	10.0	2.4	2.5	·	·
COc1cc(NC(=O)c2cc(C)nc3ccccc23)cc(OC)c1OC	1.3	28.5*	0.6	-2.0	3.8	10.3	4.6
Cc1ccc(NC(=O)COC(=O)c2ccc(=O)n(Cc3ccccc3)n2)cc1F	-2.6	2.2	2.3	2.5	0.4	5.5	·
COc1cc(Cl)c(NC2=CC(=O)C(=O)c3ccccc32)c(OC)c1	·	41.0*	21.9	6.5	17.2	·	51.6*
CCOC(=O)Nc1ccc2c(COC(=O)C(NS(=O)(=O)c3ccc(Cl)cc3)C(C)O)cc(=O)oc2c1 (stereo unspecified)	·	-8.1	·	·	·	·	·
CCOC(=O)[C@H]1[C@H]2COc3cc(OC)ccc3[C@@H]2N2C(=O)c3cc(OC)ccc3NC(=O)[C@@]12C	-1.7	-1.3	4.8	0.0	-0.3	2.2	·
Cc1onc(C(=O)N2CCOCC2)c1[N+](=O)[O-]	1.1	21.8*	1.5	-0.6	3.8	-0.7	19.2*
O=C(Nc1ccc(N2CCCC2)cc1)c1ccc(Br)o1	8.9	-3.9	-1.9	-7.0	-3.1	11.3	·
CCC1C(=O)N=C(SCC(=O)Nc2ccc(S(N)(=O)=O)cc2)NC1=O (stereo unspecified)	-1.4	15.5*	-0.8	-2.4	-8.6	9.7	11.4
SMILES	Fam108B counter	PAD4 inh	LYPLA2 inh	LYPLA1 counter	PME-1 inh	GSTO1 inh	PAD4 confirm
O=c1oc2ccccc2c(O)c1CN1CCCCC1	-0.7	-2.1	-4.3	-2.1	-1.4	-68.6	·
CCN(CC)C(=O)CSc1nnc(-c2ccccc2)c(-c2ccccc2)n1	9.0	14.9*	-2.5	-2.5	3.3	-0.6	7.3
CCc1cc(=O)oc2c(C)c(OCC(=O)N3CCC[C@@H]3C(=O)O)ccc12	1.4	-2.1	14.4	4.3	-3.6	3.3	·
O=C1c2ccc3c4c(ccc(c24)C(=O)N1c1cccc(O)c1)C(=O)N(c1cccc(O)c1)C3=O	12.8	17.6*	-1.9	-5.0	1.7	33.8	37.6*
COc1ccc(C=Nc2cccnc2N)cc1	-4.1	33.5*	0.6	0.3	-3.4	9.3	3.7
CC(C)Cn1c(SCC(=O)N(C)c2c(N)n(Cc3ccccc3)c(=O)[nH]c2=O)nc2ccccc21	1.2	6.0	3.2	-1.0	4.2	3.8	·
Cc1sc2ccc3sccc3c2[n+]1C	-2.3	17.2*	2.1	-2.0	-8.0	3.8	14.2
C=CCOc1ccc(C2OC34CCCCC3C(C#N)(C#N)C2(C#N)C(=N)O4)cc1 (stereo unspecified)	8.7	15.2*	12.2	6.7	10.5	15.8	1.8
CCOC(=O)c1c2ccc(OCC(=O)N/N=C/c3ccc(C)cc3)cc2n2ccccc12	7.3	-2.4	2.5	1.1	-4.7	15.1	·
COc1ccccc1NC(=O)C(C)OC(=O)CSCC(=O)Nc1cc(C)on1 (stereo unspecified)	·	3.4	3.5	-0.7	0.7	·	·
O=C(CN1C(=O)NC2(CCCC2)C1=O)N1CCN(S(=O)(=O)c2ccccc2[N+](=O)[O-])CC1	-0.1	0.1	3.1	-0.8	1.4	2.3	·
OCc1ccccc1SSc1ccccc1CO	-2.4	47.9*	-0.8	2.2	-3.3	20.8	41.5*
Cc1ccc(S(=O)(=O)N2[C@@H](c3ccccc3F)C(C(=O)O)=CC[C@H]2c2cccs2)cc1	-1.2	3.5	-5.3	-4.2	3.8	-4.7	·
CCCC1OC23CCCCC2C(C#N)(C(=N)O3)C1(C#N)C#N (stereo unspecified)	-0.7	16.7*	6.0	3.8	5.2	6.3	5.9
O=S(=O)(NC1=NCCCCC1)c1ccc2sc(NS(=O)(=O)c3ccc4ccccc4c3)nc2c1	-2.3	30.0*	-5.5	-2.1	-4.8	-42.5	22.0*
O=S(=O)(c1ccc(F)cc1)n1ccc(-c2cccc(OCc3ccc(Cl)cc3Cl)c2)n1	-5.3	5.4	7.8	0.4	2.8	-3.8	·
Cc1cc(C(=O)CSc2nc(N)cc(N)n2)c(C)n1C1CC1	-0.4	15.7*	-3.1	1.0	-4.6	18.0	7.7
